What all share (experiment): NCI-60 one-dose screen, 48 h (100 = growth as untreated, 0 = no growth, -100 = all killed)
Conditions in all cases: 10 µM unless noted

Assay [1] concerns SK-MEL-2 melanoma.
Assay [2] has as its system EKVX NSCLC.
Assay [3] relates to SN12C renal.
Assay [4] deals with UO-31 renal.
Assay [5] has as its system TK-10 renal.
Assay [6] relates to ACHN renal.
Assay [7] deals with CAKI-1 renal.
Assay [8] concerns A498 renal.
Assay [9] concerns CCRF-CEM leukemia.
Assay [10] concerns SR leukemia.
Assay [11] relates to RPMI-8226 leukemia.
Assay [12] concerns OVCAR-8 ovarian.
Assay [13] has as its system OVCAR-5 ovarian.
In assay [14] the test system is OVCAR-4 ovarian.
Assay [15] concerns SK-OV-3 ovarian.
For assay [16], the system named is IGROV1 ovarian.
In assay [17] the test system is OVCAR-3 ovarian.
For assay [18], the system named is HS 578T breast.
The test system of assay [19] is NCI/ADR-RES ovarian.
Assay [20] deals with MOLT-4 leukemia.

In PubChem BioAssay (NCI) one finds growth data, which are given here for 8 molecules.

The panel holds about 83,000 compounds, 20% with a hit somewhere; the sample as a whole holds those more often.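 96-well plates, one dose, 48 hours. Percent growth reported; active if below 10.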 Values without a mark were called inactive. The source made the active and inactive calls.

Turning to `CCOC(=O)c1cc(C(=O)c2cc(OC)c(OC)c(OC)c2)n2ncccc12`, the growth is 57.7% in assay [1]; 37.6% in assay [2]; 53.6% in [3]; 39.8% in assay [4]; 54% in assay [5]; 51.6% in assay [6]. Further, the growth in assay [7] is 38.1%; in [8] it was -5.24% (active); in [9], 11%; in assay [10], 18.3%; in assay [11] it was 19.3%; in [12], 30.4%. Moreover, the growth is 63.1% in [13]; 62.4% in [14]; 26.4% in assay [15]; 47.2% in [16]; -15.2% (active) in assay [17]; 31.1% in assay [18]. The growth in [19] is 3.34% (active).

For `COc1ccc(NC2=C(I)C(=O)c3ncccc3C2=O)cc1`, the growth is 29.1% in [1]; 64.8% in assay [2]; -96.4% (active) in [3]; -92.6% (active) in assay [4]; 51.1% in [5]; -12.7% (active) in assay [6]. Besides, the growth in assay [7] is 24.1%; in [8], 65.3%; in assay [9] it was 11%; in assay [20], -31.7% (active); in [11], 4.44% (active); in assay [12], 8.5% (active). Further, the growth in [13] was -62.8% (active); in assay [14] it was -88.3% (active); in assay [15] it was 50%; in [16], -43.9% (active); in assay [17], -10.1% (active); in assay [18], -15.9% (active). In [19], the growth was 0.698% (active).

Turning to `CC(=O)N1N=C(c2ccc(Nc3nc(Nc4ccccc4)nc(Nc4ccccc4)n3)cc2)CC1c1ccccc1` (configuration not stated), the growth was 58.6% in assay [1]; 79.7% in [2]; 99.6% in assay [3]; 73.5% in assay [4]; 87.7% in assay [5]; 93.5% in assay [6]. Also, the growth is 90.2% in assay [7]; 82.4% in [8]; 68.2% in assay [9]; 62.3% in assay [10]; 59.9% in assay [11]; 82.9% in [12]. For the same molecule, the growth is 91.9% in assay [13]; 96.5% in assay [14]; 95.5% in [15]; 54.1% in assay [16]; 88.6% in assay [17]; 89.3% in assay [18]. The growth in [19] is 84.6%.

With `COc1ccc(CN2c3ccccc3Sc3ccccc32)cc1F`, the growth in assay [1] was 39.8%; in assay [2], 34.4%; in assay [3] it was 45.2%; in assay [4], 45.6%; in [5], 47.4%; in assay [6], 41.8%. Further, the growth in [7] was 54.4%; in assay [8], -1.48% (active); in assay [9] it was 22.1%; in assay [20], 27.3%; in assay [11], 21.2%; in [12], 23.7%. The growth is 43.1% in [13]; 49.2% in assay [14]; 16.8% in [15]; 35.5% in [16]; -5.46% (active) in assay [17]; 16.9% in assay [18]. The growth in assay [19] was 2.82% (active).

Turning to `C=CCc1c(O)c(C(=O)/C=C/c2ccccc2)c(OC)c2ccoc12`, the growth in [1] was 11.5%; in [2], 64.6%; in assay [3] it was 57%; in assay [4], 50.9%; in [5] it was 38.8%; in assay [6], 51.7%. The growth is 13.1% in assay [7]; -10.9% (active) in assay [8]; 21.3% in [9]; 15.3% in assay [20]; 6.17% (active) in assay [11]; 29.6% in assay [12]. The growth was 90.5% in assay [13]; 49.1% in assay [14]; 74.4% in assay [15]; 54.7% in assay [16]; 13.7% in assay [17]; 66.1% in assay [18]. The growth in assay [19] is 21%.

Turning to `CCC(C)(C)C(=O)O[C@H]1C[C@@H](C)C=C2C=C[C@H](C)[C@H](CC[C@@H]3CC(SCCN)CC(=O)O3)[C@H]21` (some centres not stated), the growth was 91.1% in [1]; 105% in assay [2]; 77% in assay [3]; 68.6% in assay [4]; 92.1% in assay [5]; 95.8% in [6]. Also, the growth in assay [7] is 83.9%; in [8] it was 90.3%; in assay [9], 12.1%; in assay [10] it was 23.3%; in [11] it was 6.62% (active); in [12], 88.1%. Also, the growth in [13] was 99.1%; in assay [14], 101%; in assay [15], 102%; in assay [16], 98.6%; in assay [17], 90.9%; in assay [18] it was 98.9%. Also, the growth in [19] was 96.7%.

Turning to `COC1=CC(c2ccc[nH]2)=N/C1=C\c1[nH]c(C)c(C(=O)OC(C)C)c1C`, the growth in assay [1] is -61.6% (active); in [2] it was -41.9% (active); in assay [3] it was -2.47% (active); in assay [4] it was -87.5% (active); in assay [5], 3.42% (active); in assay [6], -82.9% (active). Also, the growth was -32.4% (active) in [7]; -37.8% (active) in assay [8]; 13.5% in assay [9]; 11.8% in assay [10]; -34.6% (active) in assay [11]; 2.67% (active) in assay [12]. Moreover, the growth in assay [13] was -40.2% (active); in assay [14] it was -49.7% (active); in assay [15] it was 7.3% (active); in [16] it was -41.5% (active); in [17], -53.9% (active); in assay [18] it was -32.8% (active). The growth in assay [19] was -12.5% (active).

Consider `CCCCCCCCCCCCCCCCCCOc1ccccc1CC(=O)OCC[N+](C)(C)C`, for which the growth was 64.8% in assay [1]; 46.9% in assay [2]; 10% in assay [3]; 61.3% in assay [4]; 18% in assay [5]; 55.8% in assay [6]. Also, the growth in assay [7] is 9.52% (active); in assay [8], 45.1%; in assay [9], 5.24% (active); in [10] it was 11.1%; in assay [11], 40.9%; in [12], 5.15% (active). The growth in assay [13] is 31.8%; in assay [14], 20%; in [15], 56.2%; in assay [16], -61.4% (active); in assay [17], 16.5%; in assay [18], 17.1%. For the same molecule, the growth in assay [19] is 91.3%.
